Compound activity as filed in PubChem BioAssay.
Compounds with a hit are over-represented: about 4.7% of the library has one in this group of screens.
TRHR ag: agonists of human TRH receptor; TRHR cells, calcium flux fluo-8, FDSS agonist mode; 360,000 tested, 0.18% active; P34981; activation, % at 2 µM; AID 493084; also: 0% is about no effect
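Agonist-mode FDSS calcium read (Ex 480/Em 530, 1 s cycles) in 1536-well TRHR cells with fluo-8 dye, after 10-cycle baseline and 23 nL compound addition; TRH at EC20 (10 nM final) added afterwards for the enhancer phase.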
D1 agonist: human D1 receptor agonism. P21728. HEK293 T-REx D1 cells, calcium flux, agonist mode. activation, % at 2 µM. 360,000 tested, 1% active. AID 504660; also: 0% is about no effect
Target sequence (P21728 whole entry, looked up): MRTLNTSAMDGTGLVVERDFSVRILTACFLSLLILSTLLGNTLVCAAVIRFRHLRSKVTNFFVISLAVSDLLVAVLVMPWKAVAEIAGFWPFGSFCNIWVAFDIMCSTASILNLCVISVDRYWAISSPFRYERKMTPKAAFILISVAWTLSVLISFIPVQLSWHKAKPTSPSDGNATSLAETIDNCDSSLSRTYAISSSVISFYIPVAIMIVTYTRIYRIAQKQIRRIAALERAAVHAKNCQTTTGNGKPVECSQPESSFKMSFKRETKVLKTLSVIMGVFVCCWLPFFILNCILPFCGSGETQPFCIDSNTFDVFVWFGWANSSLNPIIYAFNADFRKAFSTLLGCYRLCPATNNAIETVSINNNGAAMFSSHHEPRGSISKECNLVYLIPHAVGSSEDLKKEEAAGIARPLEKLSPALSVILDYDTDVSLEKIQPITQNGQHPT
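Tetracycline-induced HEK293 TREx D1 cells, force-coupled to calcium signalling, were dye-loaded with a no-wash calcium kit. Compound was pin-added after a 10 s baseline. Fluorescence was read kinetically at 1 cycle/s for 180 s, with calcium rises flagged as agonism.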
TRHR PAM: TRH receptor (human) allosteric enhancement; enhancement, % at 2 µM; TRHR cells, fluo-8 calcium fluorescence, EC20 TRH enhancement; P34981; 360,000 tested, 0.66% active; in the data active = enhancement above about 30%; also: 0% is about no effect
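TRHR-expressing cells loaded with fluo-8 calcium dye were read kinetically (ex 480/em 530) during compound addition, then stimulated with an EC20 of TRH (10 nM final). Enhancement of the Gq-mediated intracellular calcium response was scored.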
D1 potentiator: human D1 dopamine receptor positive modulation; P21728; HEK293 TREx D1 cells, calcium flux, dopamine EC20 potentiation; potentiation, % at 10 µM; 360,000 tested, 0.036% active; in the data active = potentiation above about 30%; also: 0% is about no effect
D1 antag: blocks dopamine activation of the human D1 receptor. P21728. HEK293 TREx D1 cells, calcium flux, dopamine EC80; stronger effect = lower value. activity change, negative = inhibition, % at 10 µM. 360,000 tested, 3.2% active; in the data active = activity change below about -30%; also: % is scaled to controls: 0 for no effect and ±100 for the full control effect
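Tetracycline-induced HEK293 T-REx cells with force-coupled D1 receptor were loaded with a no-wash calcium dye. Compound was added after a 10 s baseline and read kinetically for 180 s; EC80 dopamine was then added and calcium flux followed another 180 s.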
* hit, by the source's call; . = not tested or not shown; ! = not confirmed by another sample. Rule as the data show it, unless noted: active = activation above about 30%; inactive = the rest.

SMILES | TRHR ag | D1 agonist | TRHR PAM | D1 potentiator | D1 antag
CCN(CC)CCCNC(=S)N1CCN(c2nc3ccccc3n2CC)CC1 | 0 | 1 | 1 | -11 | -35*
CC1CN(S(=O)(=O)c2ccccc2)CC(C)O1 (stereo not given) | 0 | 2 | -6 | 1 | -35*
O=C(O)CCN1C(=O)c2ccc(NC(=O)CCc3ccccc3)cc2C1=O | 1 | -1 | -3 | -4 | -3
CN(C)C1(CNC(=O)COc2cccc(Cl)c2)CCCCC1 | 0 | 3 | -5 | 3 | -2
COc1ccc(N2CCN(C(=O)c3ccc(Cl)c(S(=O)(=O)N4CCCC4)c3)CC2)cc1 | -1 | 1 | -6 | -3 | -34*
Cc1ccc(S(=O)(=O)N(C)S(=O)(=O)c2ccc(C#N)cc2)cc1 | -1 | 3 | 8 | -5 | -3
COc1ccc(Nc2cc(C)c3c(O)cccc3n2)cc1 | 1 | 8 | -8 | -16 | -33*
CCc1ccc(C(C(=O)NCCOC)N(C(=O)Cn2nnc3ccccc32)c2cccnc2)cc1 (stereo not given) | 0 | 0 | 3 | 11 | -2
CCOC(=O)C1=C(c2ccccc2)N=c2s/c(=C\c3ccc(O)cc3)c(=O)n2C1c1cccs1 (stereo not given) | 23 | 31* | 2 | 2 | 5
O=C(O)c1ccc(Sc2ccccn2)c([N+](=O)[O-])c1 | 0 | 2 | 22 | 3 | -4
COc1cccc(C(=O)/C=C/Nc2ccc(S(=O)(=O)Nc3onc(C)c3C)cc2)c1 | 0 | 1 | 2 | -9 | -3
Cc1ccc(-c2nnc(COC(=O)c3cc(=O)[nH]c4ccccc34)o2)cc1 | -1 | -2 | 0 | -1 | -85*
O=C(Nc1ccccc1)NC1CS(=O)(=O)CC1O (stereo not given) | 1 | 2 | -2 | -9 | -41*
COc1cccc(-c2nnc(SCC(=O)NC3CCS(=O)(=O)C3)n2C)c1 (stereo not given) | 0 | 3 | -1 | -7 | -35*
COC(=O)N1C(=O)[C@](c2ccsc2)(C(C)C)N1C(=O)OC | 0 | 2 | -6 | -8 | -67*
CCN1C(=S)N[C@@H](CCc2ccccc2)C(C(=O)OC)=C1C | -1 | 2 | 5 | -4 | -31*!
CCc1nn(CC(=O)NCCCN2CCN(CC)CC2)c(=O)c2cc3occc3n12 | 0 | 2 | 0 | -3 | -35*!
Cc1[nH]c2ccccc2c1C(=O)C(=O)N1CC=C(c2ccccc2)CC1 | 0 | 24 | -7 | -2 | -37*
CCN1CCc2c(OCc3ccccc3)cccc2C1=O | -2 | 4 | -3 | 0 | -38*
O/N=C(\c1ccc(Cl)cc1)c1cc2ccccc2o1 | 1 | 32* | -1 | -3 | -16
CCOc1ccc(C2C(=O)N(C3CCCCCC3)CC(=O)N2Cc2ccccc2)cc1OC (stereo not given) | -1 | -3 | -5 | 0 | 2
Cc1cccc(C(=O)Nc2c3c(nn2C(C)(C)C)CS(=O)(=O)C3)c1 | -1 | 3 | -2 | 3 | -1
COc1ccc(C(=O)NC(=S)N(C)C2CCCCC2)cc1 | 0 | 0 | 2 | -3 | -46*
COc1ccc(C2C=C(c3ccccc3)Nc3nc(NC(=O)/C=C/c4ccc(Cl)cc4)nn32)cc1 (stereo not given) | 0 | 1 | -5 | 1 | -77*
Cc1ccc(NC(=O)CSc2ncc3c(n2)-c2ccccc2N(Cc2cccc(F)c2)S3(=O)=O)cc1F | 0 | 5 | -1 | -3 | 1
SMILES | TRHR ag | D1 agonist | TRHR PAM | D1 potentiator | D1 antag
CC(=O)c1sc(NC(=O)CSCc2c(C)noc2C)nc1-c1ccccc1 | 0 | 2 | 4 | . | -2
Cc1ccccc1N(CC(=O)NCc1ccco1)C(=O)CCC(=O)Nc1nccs1 | 0 | 3 | -1 | -3 | -32*
Cc1cccc(C(=O)OCC(=O)c2c(C)[nH]c3ccccc23)c1O | 1 | 4 | 6 | -4 | -10
Cc1ccc(S(=O)(=O)/N=C2\C(=O)c3ccccc3C([O-])=C2n2cc[n+](CCC(C)C)c2)cc1 | -1 | 1 | -3 | 1 | 19
CCOC(=O)c1c(C)[nH]sc1=S | -3 | 1 | 33* | 3 | 16
COC(=O)C1CCN(C(=O)COC(=O)Cc2c[nH]c3ccccc23)CC1 | 1 | 3 | 37* | -6 | 3
CC(Oc1ccc2ccccc2c1)C(=O)NNC(=O)Nc1ccccc1 (stereo not given) | 0 | 1 | -1 | 6 | -37*
Cc1cc(C)cc(NC(=O)CSc2nnc(COc3ccccc3Cl)o2)c1 | 1 | 2 | 1 | 0 | -8
CCCCN(C(=O)c1ccc(N2CCCC2=O)cc1)c1c(N)n(CCC)c(=O)[nH]c1=O | 0 | 3 | -1 | 3 | 18
CC(C)n1cc(/C=C2\NC(=O)N(c3cccc(Cl)c3)C2=O)c2ccccc21 | 1 | 2 | -3 | -10 | -68*
O=C1CC(c2ccsc2)Sc2ccccc2N1 (stereo not given) | -1 | 5 | 0 | 1 | -32*
CC(Sc1nnc(COc2ccc3ccccc3c2)n1C)C(=O)O (stereo not given) | 0 | 1 | -4 | 1 | -11
Cc1ccc(S(=O)(=O)N(C)C)cc1NC(=O)C1CCN(C(=O)Nc2ccccc2)CC1 | 0 | 2 | -5 | -6 | -34*
O=C(c1cnn(-c2cccc(F)c2)c1-n1cccc1)N1CCN(c2ccccc2F)CC1 | 0 | 2 | 0 | -1 | -2
CCOC(=O)C1CCC(CN(Cc2cccc(Br)c2)S(=O)(=O)c2ccc(C)cc2)CC1 (stereo not given) | 2 | 32* | -3 | 0 | 22
CC1=C(c2ccc(C)c(C)c2)S(=O)(=O)N=C1N1CCC(C(=O)NCc2ccc(C)o2)CC1 | 0 | 1 | 31* | -5 | -1
CC(C)NC(=O)Cn1ncn2c(cc3cc(F)ccc32)c1=O | 0 | 0 | -3 | 1 | -26
COCCNC(=O)Cn1cc2c(n1)-c1c(oc(C(=O)N3CCCC3)c1C)CC2 | 0 | 0 | 0 | 2 | -28
COc1ccc(CNC(=O)C2CCN(c3nnc(-n4cccc4CNc4ccc(C)cc4)s3)CC2)c(OC)c1 | 0 | -1 | -3 | -4 | 5
CCOC(=O)C1=C(COC(=O)CC(C)c2ccccc2)NC(=O)NC1C (stereo not given) | 0 | 0 | 0 | -7 | -10
CN1CCc2cccc3c2[C@@H]1Cc1ccc(O)c(O)c1-3 | 0 | 17 | 0 | -7 | -58*
Cc1ccc(C)c(S(=O)(=O)c2nnn3c2nc(Nc2ccc(C)c(C)c2)c2sccc23)c1 | -1 | 1 | 11 | -5 | -6
